# Rows were chosen to be rich in hits. Some 3% of all compounds tested hit in one or more screens of this group.
# PAX8 reporter – inhibitors of PAX8 transcriptional activity in RMG-I cells. RMG-I TPO-luciferase reporter, SteadyGlo, 24 h. hit rate 1.2% among 360,000. inhibition, % at 12.6 µM;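 active = mean replicate inhibition at least 60% with every replicate also reaching 60%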;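 note: luciferase light reporting Pax8 driven TPO promoter activity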
# EWS-Fli inh – inhibitors of EWS/Fli oncoprotein transcriptional activity. A673 NR0B1-luciferase reporter, viability-normalised. inhibition, % at 12.6 µM. hit rate 0.67% among 350,000. AID 651661;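 active = mean inhibition of at least 50% after viability correction, with every replicate also passing that limit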;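 note: firefly luciferase signal divided by Alamar Blue viability fluorescence both relative to DMSO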
# Peg3 prom inh – Peg3 promoter activity inhibition | inhibition, % at 20 µM | hit rate 1.7% among 360,000 | HeLa PEG-Prom luciferase reporter, luminescence, overnight | AID 588405;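 active = inhibition of at least 50% at 20 µM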
# ABHD5-PLIN5 inh – blocks binding of human ABHD5 to perilipin-5; Q00G26+Q8WTS1; inhibition, % at 4 µM; Split G. princeps luciferase complementation, luminescence, 4 h; hit rate 0.78% among 360,000; AID 602281;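 active = inhibition above the mean inhibition across every tested compound plus 3 SD, cut at about 22% in these data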
# Shn3 inh set2 – Schnurri-3 reporter inhibition in Clone20 osteoblasts; Clone20 osteoblast Shn3 3'UTR firefly luciferase, 24 h; inhibition, % at 12.5 µM; hit rate 0.52% among 360,000;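 active = mean inhibition of at least 75% with every replicate also reaching 75%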
# MITF TRPM1 inh – inhibitors of MITF-driven TRPM1 promoter in melanoma cells; hit rate 0.83% among 330,000; AID 488899; inhibition, % at 12.5 µM; SK-MEL-5 TRPM1 promoter luciferase, 24 h;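 active = mean inhibition across replicates of 60% or more, whatever share of single replicates reaches that level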
# DNA binding – binds DNA displacing acridine orange; hit rate 2% among 640; salmon sperm DNA acridine orange fluorescence polarization; shares compounds with EWS-Fli inh; AC35, µM (top dose mostly 68 µM);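 active = fitted curve reaches a 35% signal fall AC35 below twice the sample's top valid tested dose, actives reach about 48 µM in these data; inactive = the rest, including activity in the rising direction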;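 note: lower polarization ratio signals compound binding to DNA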
# Hits are given with their value; – = inactive; · = no result shown.
SMILES,PAX8 reporter,EWS-Fli inh,Peg3 prom inh,ABHD5-PLIN5 inh,Shn3 inh set2,MITF TRPM1 inh,DNA binding
C[C@H](CO)N1C[C@H](C)[C@H](CN(C)C(=O)NC2CCCCC2)OCCCC[C@H](C)Oc2ccc(NC(=O)NC3CCCCC3)cc2C1=O,–,–,·,·,·,·,·
O=C(NCC[C@@H]1CC[C@H](NC(=O)C2CC2)[C@@H](CO)O1)c1ccc(F)cc1,·,–,·,·,·,·,·
Cc1ccc(C(CC(=O)O)Nc2nc(N3CCOCC3)nc(N3CCOCC3)n2)cc1 (stereo not given),–,65,–,–,–,–,–
C[C@H]1CN([C@@H](C)CO)C(=O)c2ccccc2-c2ccccc2CO[C@@H]1CN(C)Cc1ccc(C(=O)O)cc1,·,–,·,·,·,·,·
O=C(COC(=O)COc1ccccc1)Nc1ncc([N+](=O)[O-])s1,–,–,–,–,–,–,·
Cc1noc(C)c1NC(=O)N(C)C[C@H]1Oc2ccc(NS(=O)(=O)c3cccs3)cc2CC(=O)N([C@H](C)CO)C[C@@H]1C,–,–,·,·,·,·,·
COc1ccc(CC(N)c2csc(NC(=O)Nc3cccc(C(F)(F)F)c3)n2)cc1 (stereo not given),–,53,97,–,96,·,–
COc1ccc(C2=Nn3c(nnc3-c3ccccc3OC)SC2)cc1OCC1CC1,78,62,–,–,–,–,–
CC(C)Cn1c(N)c(C(=O)NCC2CCCO2)c2nc3ccccc3nc21 (stereo not given),·,·,–,–,–,–,·
CCCC#Cc1ccc2c(c1)O[C@H](CN(C)C(=O)Nc1ccc(OC)cc1)[C@@H](C)CN([C@@H](C)CO)S2(=O)=O,·,–,·,·,·,·,·
CCc1ccc(/C=C2\SC(=S)N(CCC(=O)Nc3cc(C)on3)C2=O)cc1,–,63,–,–,–,–,–
CC(C)(C)[S@](=O)N1Cc2cc(C(=O)NCC(F)(F)F)nc(-c3cccc(-c4cccc(F)c4)c3)c2[C@@H]1CCO,–,55.1,·,·,·,·,–
CCOC(=O)Cc1ccc(NC(=O)c2ccccc2Br)cc1,–,52,–,–,–,–,–
O=C(COC(=O)/C=C/c1ccc2c(c1)OCO2)Nc1ccccc1,–,–,–,–,–,–,·
CCCNC(=O)N1[C@H](C#N)[C@H](c2ccc(C#Cc3ccc(F)cc3)cc2)[C@H]1CO,–,71,·,·,·,·,–
CN1C(=O)c2cc(NS(=O)(=O)c3ccc(Cl)cc3)ccc2OC[C@@H]2O[C@@H](CC(=O)N3CCc4ccccc4C3)CC[C@@H]21,–,–,·,·,·,·,·
COc1ccc(NC(=O)N[C@@H]2CC[C@H](CCn3cc(-c4ccc(OC)cc4)nn3)O[C@H]2CO)cc1,–,–,·,·,·,·,·
O=C(NC[C@@H]1N[C@@H](CO)[C@H]1c1ccc(C2=CCCCC2)cc1)c1cccc(F)c1,–,59,·,·,·,·,–
Fc1ccc(NC(=S)N/N=C/c2ccc(F)c(F)c2)cc1,–,–,–,–,–,–,·
C[C@H](CO)N1C[C@H](C)[C@H](CN(C)C(=O)C2CCCCC2)OCCCC[C@H](C)Oc2ccc(NC(=O)NC3CCCCC3)cc2C1=O,–,–,·,·,·,·,·
C[C@@H]1CCCCO[C@H](CN(C)Cc2ccc(C(F)(F)F)cc2)[C@H](C)CN([C@H](C)CO)C(=O)c2cc(NC(=O)CCCN(C)C)ccc2O1,·,67,·,·,·,·,–
C[C@@H]1CCCCO[C@H](CN(C)Cc2ccc(C(=O)Nc3ccccc3N)cc2)[C@@H](C)CN([C@@H](C)CO)C(=O)c2cc(NS(=O)(=O)c3ccc(Cl)cc3)ccc2O1,89,59,·,·,·,·,–
Nc1cccc2c1C(=O)N(C(=O)c1ccco1)C2=O,–,–,–,–,–,–,·
CCc1nc(N)nc(N)c1-c1ccc(Cl)cc1,–,63.6,–,–,–,–,–

# Bioassay records: PubChem, several laboratories
